# Sm TGR block = S. mansoni TGR enzyme inhibition; Q962Y6; purified TGR, DTNB reduction, TNB absorbance 405 nm; Potency, µM (top dose mostly 114 µM), inactives show top-dose activity change, negative = inhibition, usual class: inhibitors; actives 3% (n = 360,000); AID 485364; also: nearly all actives have a fitted effect of over 60% in size
#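 First, TGR (20 nM dispensed) and NADPH were mixed with compound. Second, a 15 min room-temperature incubation followed. Third, further NADPH and then DTNB were added to start the reaction. Finally, TNB absorbance was monitored kinetically.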
# MARV entry inh = Marburg virus entry inhibition | Marburg virus pseudotyped entry inhibition, cell reporter | Potency, µM (series often up to 37.8 µM), inactives show at the top dose activity change, negative = inhibition, usual class: inhibitors | AID 540276 | actives 1.8% (n = 300,000); calls by dose curve; tested in HEK293 cells
# HCV inh = blocks hepatitis C virus; Huh7.5.1 HCVcc-Cre infection, luciferase reporter, 44 h; actives 3.4% (n = 340,000); AID 651820; Potency, µM (doses to about 41.8 µM), for inactives: at the highest dose activity change, negative = inhibition, usual class: inhibitors
#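 Compounds are dispensed onto cells plated 4 h earlier at 1,000 per well, with HCVcc-Cre virus (about 0.5 moi) added next. Following 44 h of culture, luminescent signal is measured for 15 sec after 15 min with substrate at room temperature.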
# RE007 growth inh = less growth of the S. pombe RE007 Vpr strain. Potency, µM (doses to about 92.2 µM), for inactives: at the top dose activity change, negative = less growth, most hits filed as inhibitors. actives 0.21% (n = 360,000). AID 651644. S. pombe RE007 Vpr strain, BacTiter-Glo ATP luminescence, 24 h; active = well fitted falling curve with a large enough effect; inconclusive = small, poorly fitted or top-dose-only effect; inactive = no such curve, though single readings can be large or run the other way; also: nearly all actives have a fitted effect of over 50% in size
#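 Fission yeast RE007 carrying one integrated HIV-1 vpr copy, seeded at OD 0.01 in PMG+AL medium with 23 nL pinned compound. Grown 24 h at 30 degrees; viability read by BacTiter-Glo luminescence after 5 min.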
# FMDV inh = antivirals against foot and mouth disease virus; AID 1159524; Potency, µM (highest dose often 57.9 µM), for inactives: at the top dose activity change, negative = inhibition, usual class: inhibitors; FMDV antiviral cell-based qHTS; actives 1.2% (n = 410,000); calls by dose curve; tested in HEK293T cells; also: read-out not given here; nearly all actives have a fitted effect of over 45% in size
# LASV entry inh = inhibitors of Lassa virus binding or cell entry | actives 1.2% (n = 300,000) | Potency, µM (highest dose often 37.9 µM), inactives show at the highest dose activity change, negative = inhibition, most hits filed as inhibitors | Lassa virus pseudotype entry inhibition, cell reporter; calls by dose curve; tested in HEK293 cells; also: nearly all actives have a fitted effect of over 50% in size
# * hit, by the source's call; ? = inconclusive; nt = no result shown; ! = not active in a repeat; [ ] = another dose, or the depositor's remark. A selection: hits, their analogues and other compounds. The true share with any hit is near 7.2%. Unless noted, calls follow the shape of the dose curve; as a rule, active = well fitted curve in the direction sought with a large enough effect; inconclusive = small, poorly fitted or top-dose-only effect, or another doubt; inactive = no such curve, though single readings can be large; an effect the other way counts as inactive or inconclusive. % is scaled to controls: 0 for no effect and ±100 for the full control effect; potency is read from the fitted curve at half-maximal effect.
SMILES,Sm TGR block,MARV entry inh,HCV inh,RE007 growth inh,FMDV inh,LASV entry inh
C[C@]12CCC3c4ccc(O)cc4CCC3C1CCC2OC(=O)CCC1CCCC1 (some centres undefined),nt,nt,nt,nt,-2%,nt
COc1cccc(CN2CCNC(=O)C2CC(=O)NCC2CCOCC2)c1 (centres undefined),35µM*,nt,10%,5%,10%,nt
Cc1ccc(NC(=O)Nc2ccnc(-c3cccnc3)n2)cc1,1%,?,11µM*,-11%,-20%,?
COCCN=c1scc(-c2cc(OC)c(OC)c(OC)c2)n1/N=C/c1c(C)[nH]c2ccccc12,-14%,11µM*,8.9µM*,3%,?,?
CC1=C(C(=O)OC2CCCCC2)C(c2ccccc2Br)NC(=O)N1 (centres undefined),0%,nt,-13%,-1%,?,nt
COc1cc2c(cc1OC)C(c1ccc(-c3ccccc3Cl)o1)=NCC2,1%,21µM*,5.6µM*,-20%,-11%,?
CCC(=O)Nc1cc(C(C)(C)C)ccc1C(C)=O,0%,-18%,10µM*,-16%,-8%,3%
O=C(COc1cc(F)ccc1[N+](=O)[O-])Nc1cc(S(=O)(=O)N2CCCC2)ccc1Cl,1%,-7%,14µM*,4%,-28%,-6%
Cc1ccc(Cl)cc1N1CCN(C(c2cccnc2)c2nnnn2C2CCCCC2)CC1 (centres undefined),9%,15µM*!,11%,-2%,nt,?
COC(=O)[C@H](Cc1ccccc1)N1C[C@@H](N2CCC[C@@H]2C)C[S+]1(=O)[O-],nt,nt,nt,nt,nt,-7%[46.1 µM]
O=S(=O)(c1cnc(Cl)c(Cl)c1)N1CCc2ccccc21,4µM*,nt,?,30%,?,nt
OCCCc1nc2n(n1)C(c1ccccc1Cl)C=C(c1cccs1)N2 (centres undefined),28µM*,11%,-4%,2%,-6%,14%
CCN1CCCC1CNCc1cc2c(OC)c(OC)c(OC)cc2nc1N(C)C (centres undefined),nt,nt,nt,nt,-15%,nt
CN(C)CCCNC(=S)N(CCN(C)C)Cc1cc2cc3c(cc2[nH]c1=O)OCCO3,45µM*,?,5%,-25%,-5%,-4%[46.1 µM]
CCCc1cc(N2CCN(C(=O)c3ccco3)CC2)n2c(nc3ccccc32)c1C#N,40µM*,?,?,12%,-30%,?
O=C(/C=C/c1ccco1)Nc1cccc(NC(=O)/C=C/c2ccco2)n1,-36%,?,?,1%,19%,6%
CC(C)NCC(O)c1ccc(O)c(O)c1 (centres undefined),-36%,?,13%,-9%[18.4 µM],-17%,3%
COc1ccc(-c2oc3ncnc(NCCN4CCOCC4)c3c2-c2ccc(OC)cc2)cc1,-22%[11.4 µM],?,?,-10%,?,?
CC1CN(CC(O)COC2CCC(C(C)(C)C)CC2)CC(C)O1 (centres undefined),-4%,?,-7%,12%,14%,26%[46.1 µM]
CC(=O)Nc1ccc(NC(=O)c2ccccc2-n2cnnn2)cc1,0%,-9%[46.1 µM],9%,-3%,-8%,-4%
CCCCCCCCNCCS(=O)(=O)NCCCCCCCC,nt,nt,3.2µM*,1%,?,nt
N=c1c2ccccc2nc2n1CCCCCCCCCCC2,nt,?,13µM*,-9%,?,?
COc1ccc(NS(=O)(=O)c2ccc(N3CCCC3)c(NC(=S)Nc3ccc(SC(F)F)cc3)c2)cc1,-3%,?,22µM*,-3%,-14%,?
COc1ccccc1/C=C/C(=O)OCC(=O)c1c[nH]c2ccccc12,2%,?,?,16%,-10%,-11%
COc1cccc([C@@H]2Oc3ccc(OC)cc3C[C@@H]2OC(=O)N[C@H]2CCCc3ccccc32)c1,nt,3%[14.2 µM],nt,nt,nt,nt
CN(C(=O)CSc1nnc(Nc2ccccc2)s1)c1c(N)n(Cc2ccccc2)c(=O)[nH]c1=O,-11%,-8%,-4%,-6%,-2%,-17%
